Experimental data published in the supplement of paper PMC9399229.
“And” between values parts separate entries of the source, which are not always exact repeats. Equal entries are not always repeated. Structures can show the parent of a compound that is named as a salt. ± gives the standard deviation of the averaged measurements. Whole data set: some 1,900 compounds, median “relative cell viability (CellTiter-Glo), compound alone” near 1, cut for the lowest 2% near 0.16. The sample holds the lowest values, similar compounds and a random draw of the others, so the mix is not that of the screen.

These molecules were tested on Hep3B (assay: relative cell viability (CellTiter-Glo), compound alone (fraction); higher = more viable cells (less growth inhibition)). Conditions: cabozantinib 0 µM; 4 days.
For `O=C(Nc1c[nH]nc1-c1nc2ccc(CN3CCOCC3)cc2[nH]1)NC1CC1`, the relative cell viability was 0.3 ± 0.036.
Work on `O=[N+]([O-])c1ccc2c(c1)S(=O)(=O)C=C2` [Stattic] yielded a relative cell viability of 1.03 ± 0.043.
Molecule `N#Cc1cc(CN2CCC(Nc3ncnc4sc(Cl)cc34)CC2)ccc1F` has a relative cell viability of 1.42 ± 0.079.
Work on `C[C@]12CC[C@@H]3c4ccc(OC(=O)c5ccccc5)cc4CC[C@H]3[C@@H]1CC[C@@H]2O` [Estradiol Benzoate] yielded a relative cell viability of 1.19 ± 0.14.
`COc1ccc(Cn2ccc3ccc(C(=O)NO)cc32)cc1` gave a relative cell viability of 0.909 ± 0.14.
Work on `CCN(CC)CCNC(=O)c1ccc(N)cc1` [Procainamide HCl] yielded a relative cell viability of 0.954 ± 0.032.
Work on `CCN(CC)Cc1ccc2cc(COC(=O)Nc3ccc(C(=O)NO)cc3)ccc2c1` [Givinostat (ITF2357)] yielded a relative cell viability of 0.156 ± 0.0025.
`OCc1ccc(O[C@@H]2O[C@H](CO)[C@@H](O)[C@H](O)[C@H]2O)cc1` [Gastrodin] showed a relative cell viability of 1.354 ± 0.0026.
`CN(C)Cc1cccc(N/C(=C2\C(=O)Nc3cc(C(N)=O)ccc32)c2ccccc2)c1` showed a relative cell viability of 0.7302 ± 0.0057.
For `COC(=O)c1ccc2c(c1)NC(=O)/C2=C(\Nc1ccc(N(C)C(=O)CN2CCN(C)CC2)cc1)c1ccccc1` [Nintedanib (BIBF 1120)], the relative cell viability was 0.761 ± 0.038.
In the case of `CCS(=O)(=O)Nc1ccc2c(c1)/C(=C(/Nc1ccc(CN3CCCCC3)cc1)c1ccccc1)C(=O)N2` [Hesperadin], the relative cell viability is reported as 0.112 ± 0.0022.
`CC(C)[C@H](C(=O)Nc1ccc(C(=O)NO)cc1)c1ccccc1` was tested, and the relative cell viability was 0.138 ± 0.015.
In the case of `CC(=O)Nc1ccc(C(=O)Nc2ccccc2N)cc1` [CI994 (Tacedinaline)], the relative cell viability is reported as 1.17 ± 0.1.
`CCCCN(Cc1ccc(C(=O)NO)cc1)C(=O)Nc1ccccc1` [Nexturastat A] was tested, and the relative cell viability was 1.06 ± 0.17.
In the case of `CCn1cc(-c2ccnc3[nH]c(-c4cccc(CN(C)C)c4)cc23)c(-c2ccc(NC(=O)N(C)C)cc2)n1`, the relative cell viability is reported as 0.94 ± 0.099.
`COc1ccccc1-c1cc(Nc2cccc(CS(N)(=O)=O)c2)ncn1` was tested, and the relative cell viability was 1.11 ± 0.029.
In the case of `CN(C)C(=O)Nc1cccc(-c2ccc(N(C)C)cc2)c1` [Atglistatin], the relative cell viability is reported as 1.37 ± 0.12.
`O=C(Nc1cc(C(F)(F)F)ccc1N1CCCCC1)c1ccncc1` showed a relative cell viability of 1.07 ± 0.016.
`CC(C)n1nc(-c2ccc3oc(N)nc3c2)c2c(N)ncnc21` showed a relative cell viability of 0.387 ± 0.022.
For `CC1(C)CCC[C@]2(C)[C@H]3CC(=O)O[C@]3(C)CC[C@@H]12` [Sclareolide], the relative cell viability was 0.9838 ± 0.007.
Work on `COc1ccc(-c2nc(N3CCOCC3)c3sc(CN(C)c4ncc(C(=O)NO)cn4)cc3n2)cn1` yielded a relative cell viability of 0.132 ± 0.013.
`CS(=O)(=O)N1CCN(Cc2cc3nc(-c4cccc5[nH]ncc45)nc(N4CCOCC4)c3s2)CC1` gave a relative cell viability of 1.17 ± 0.013.
In the case of `Cc1c(CN2CCN(C(=O)[C@H](C)O)CC2)sc2c(N3CCOCC3)nc(-c3cnc(N)nc3)nc12`, the relative cell viability is reported as 0.546 ± 0.022.
`Cc1c(Cc2ccc3ccccc3n2)c2cc(F)ccc2n1CC(=O)O` showed a relative cell viability of 1.08 ± 0.055.
`CN1C(C(=O)Nc2ccccn2)=C(O)c2sccc2S1(=O)=O` [Tenoxicam] was tested, and the relative cell viability was 1 ± 0.051.
Molecule `O=C(COc1ccc(C(=O)c2ccccc2)cc1)NC1CCN(Cc2ccccc2)CC1` [AdipoRon] has a relative cell viability of 0.881 ± 0.096.
`CN1CCN(c2ccc3nc(-c4c(N)c5c(F)cccc5[nH]c4=O)[nH]c3c2)CC1` [Dovitinib (TKI-258) Dilactic Acid] was tested, and the relative cell viability was 0.6208 ± 0.0046.
`CN1CCN(c2ccc3nc(-c4c(N)c5c(F)cccc5[nH]c4=O)[nH]c3c2)CC1` [Dovitinib (TKI-258, CHIR-258)] was tested, and the relative cell viability was 0.85 ± 0.018.
`CN1CCN(c2ccc3nc(-c4c(N)c5c(F)cccc5[nH]c4=O)[nH]c3c2)CC1` [Dovitinib (TKI258) Lactate] was tested, and the relative cell viability was 0.67 ± 0.011.
`Cc1ccc(C(=O)c2cc(O)c(O)c([N+](=O)[O-])c2)cc1` [Tolcapone] was tested, and the relative cell viability was 1.05 ± 0.076.
Work on `C=CC(=O)Nc1ccc2ncnc(Nc3cccc(Br)c3)c2c1` yielded a relative cell viability of 1.48 ± 0.24.
Work on `NC(=S)N/N=C/c1ncccc1N` [Triapine] yielded a relative cell viability of 1.17 ± 0.017.
In the case of `COc1cc(Nc2ncc(F)c(Nc3ccc4c(n3)N(COP(=O)(O)O)C(=O)C(C)(C)O4)n2)cc(OC)c1OC` [Fostamatinib (R788)], the relative cell viability is reported as 0.843 ± 0.025.
Work on `C/C(=C\c1ccc(C(=O)O)cc1)c1ccc2c(c1)C(C)(C)CCC2(C)C` [TTNPB (Arotinoid Acid)] yielded a relative cell viability of 1.11 ± 0.1.
`CO[C@H]1C[C@@H]2CC[C@@H](C)[C@@](O)(O2)C(=O)C(=O)N2CCCC[C@H]2C(=O)O[C@H]([C@H](C)C[C@@H]2CC[C@@H](OP(C)(C)=O)[C@H](OC)C2)CC(=O)[C@H](C)/C=C(\C)[C@@H](O)[C@@H](OC)C(=O)[C@H](C)C[C@H](C)/C=C/C=C/C=C/1C` [Ridaforolimus (Deforolimus, MK-8669)] was tested, and the relative cell viability was 1.07 ± 0.074.
`CC(C)(C)C(=O)Nc1ccc2c(c1)C(=O)C(=O)c1ccccc1-2` showed a relative cell viability of 0.0728 ± 0.012.
`CC(=O)Nc1ccccc1` [Acetanilide] was tested, and the relative cell viability was 1.17 ± 0.044.
`CC1=CC(=O)c2ccccc2C1=O` [Menadione] gave a relative cell viability of 0.9362 ± 0.0074.
With `NC(=O)CCCSc1nc(N)nc(-c2c(Cl)cc3c4c(cccc24)COC3)n1` the relative cell viability was 0.19 ± 0.026.
`Cc1[nH]c2ccccc2c1CCNCc1ccc(/C=C/C(=O)NO)cc1` [Panobinostat (LBH589)] gave a relative cell viability of 0.12 ± 0.019.
`Cc1[nH]c2ccccc2c1CCNC(=O)c1cccs1` showed a relative cell viability of 1.19 ± 0.067.
In the case of `O=C(/C=C/c1cccc(S(=O)(=O)Nc2ccccc2)c1)NO` [Belinostat (PXD101)], the relative cell viability is reported as 0.216 ± 0.019.
`Cn1cc(-c2ccncc2)c(-c2ccc(OCc3ccc4ccccc4n3)cc2)n1` gave a relative cell viability of 1.13 ± 0.025.
`COc1cc(Br)c(Nc2nc(-c3c(C)nc4ncccn34)cs2)c(Br)c1` was tested, and the relative cell viability was 0.601 and 0.575.
`O=C(Nc1cc(C(F)(F)F)cc(C(F)(F)F)c1)c1cc(Cl)ccc1O` was tested, and the relative cell viability was 0.0996 ± 0.0025.
`O=C(Nc1ccccc1)c1ccccc1O` [Salicylanilide] showed a relative cell viability of 1.147 ± 0.0051.
For `CC(ONC(=O)c1cc(C(F)(F)F)cc(C(F)(F)F)c1)C(=O)Nc1ccc(Cl)cc1` (configuration not stated), the relative cell viability was 1.02 ± 0.094.
`CN1CCN(Cc2ccc(-c3cnc4[nH]cc(-c5ccc6[nH]ccc6c5)c4c3)cc2)CC1` showed a relative cell viability of 0.791 ± 0.033.
For `CCNC(=O)c1noc(-c2cc(C(C)C)c(O)cc2O)c1-c1ccc(CN2CCOCC2)cc1`, the relative cell viability was 0.176 ± 0.04.
In the case of `CCNC(=O)c1noc(-c2cc(Cl)c(O)cc2O)c1-c1ccc(OC)cc1`, the relative cell viability is reported as 0.15572 ± 2.3e-05.
Molecule `CCNC(=O)c1[nH]nc(-c2cc(Cl)c(O)cc2O)c1-c1ccc(OC)cc1` has a relative cell viability of 0.348 ± 0.025.
For `COc1ccc2cccc(CCNC(C)=O)c2c1` [Agomelatine], the relative cell viability was 1.1 ± 0.097.
With `CC(=O)Nc1ccc(NC(=S)NC(=O)c2ccc(C(C)(C)C)cc2)cc1` [Tenovin-1] the relative cell viability was 0.269 ± 0.0096.
`CC1(C)CC[C@]2(NC(=O)C(C)(F)F)CC[C@]3(C)[C@H](C(=O)C=C4[C@@]5(C)C=C(C#N)C(=O)C(C)(C)[C@@H]5CC[C@]43C)[C@@H]2C1` [Omaveloxolone (RTA-408)] showed a relative cell viability of 0.206 ± 0.0087.
With `COc1cc(N2CCN(C)CC2)ccc1Nc1nccc(-c2cn(C)c3cnccc23)n1` the relative cell viability was 1.05 ± 0.027.
For `CC(=O)N1CCN(CCOc2ccc(C3CCN(C4=Nn5c(nnc5C(F)(F)F)CC4)CC3)cc2)CC1`, the relative cell viability was 1.3 ± 0.037.
Work on `CNc1cc(-c2cccc(Cl)c2Cl)nc(N)n1` yielded a relative cell viability of 1.1 ± 0.021.
`Cc1[nH]nc2ccc(-c3cncc(OC[C@@H](N)Cc4ccccc4)c3)cc12` gave a relative cell viability of 0.123 ± 0.0016.
In the case of `Cn1nc(C(C)(C)C)cc1C(=O)N[C@@H](Cc1cccc(Cl)c1)C(=O)NCC#N` [Cathepsin Inhibitor 1], the relative cell viability is reported as 1.151 ± 0.011.
With `O=C(NCc1ccc(Oc2ccccc2)cc1)c1nc(-c2cc(Br)c(O)c(Br)c2)no1` the relative cell viability was 1.13 ± 0.022.
`Cn1cc(CNCC2CCN(c3ncc(C(=O)NO)cn3)CC2)c2ccccc21` gave a relative cell viability of 0.163 ± 0.029.
`O=C(NC1CC1)c1cc(-c2cccs2)on1` [Isoxazole 9 (ISX-9)] showed a relative cell viability of 1.13 ± 0.015.
`O=C(O)C(S)=Cc1c[nH]c2ccc(F)cc12` showed a relative cell viability of 1.27 ± 0.013.
`Cc1cc(C)c(CNC(=O)c2cc(-c3ccc(N4CCN(C)CC4)nc3)cc3c2c(C)cn3C(C)C)c(=O)[nH]1` was tested, and the relative cell viability was 1.078 ± 0.0077.
With `O=C(/C=C/c1ccc(O)cc1)c1ccc(O)cc1O` [Isoliquiritigenin] the relative cell viability was 0.904 ± 0.33.
`O=c1[nH]c(=O)n(C2CC(O)C(CO)O2)cc1Br` (configuration not stated) [Bromodeoxyuridine (BrdU)] gave a relative cell viability of 1.04 ± 0.082.
In the case of `CN(C)Cc1ccc(S(=O)(=O)n2ccc(/C=C/C(=O)NO)c2)cc1` [Resminostat], the relative cell viability is reported as 0.781 ± 0.029.
Molecule `CCCCc1nc2cc(/C=C/C(=O)NO)ccc2n1CCN(CC)CC` [Pracinostat (SB939)] has a relative cell viability of 0.155 ± 0.046.
`Cc1ccc(S(=O)(=O)c2ccc([N+](=O)[O-])o2)cc1` gave a relative cell viability of 0.2656 ± 0.0026.
With `O=[N+]([O-])c1cn2c(n1)OC[C@@H](OCc1ccc(OC(F)(F)F)cc1)C2` the relative cell viability was 1.05 ± 0.064.
`COC(=O)CC[C@H](NC(=O)[C@H](CC(=O)OC)NC(=O)OCc1ccccc1)C(=O)N[C@H](C(=O)N[C@@H](CC(=O)OC)C(=O)CF)C(C)C` showed a relative cell viability of 1.25 ± 0.12.
`CC(C)(Cc1ccc2ccccc2c1)NC[C@@H](O)COc1cccc(Cl)c1C#N` was tested, and the relative cell viability was 1.09 ± 0.051.
`O=C(NCC1(c2nc(-c3ccccc3)cs2)CCOCC1)c1cccc(-c2noc(C(F)(F)F)n2)c1` was tested, and the relative cell viability was 1.1 ± 0.12.
Molecule `Clc1ccc(NN=C(c2ccccc2)c2ccccn2)nc1` has a relative cell viability of 0.0829 ± 0.0081.
Work on `O=C(Nc1cccc(Cl)c1)c1ccccn1` yielded a relative cell viability of 0.9222 ± 0.0036.
Work on `COc1ccc(CCc2nc3cc(-c4c(C)noc4C)ccc3n2C[C@H](C)N2CCOCC2)cc1Cl` yielded a relative cell viability of 0.925 ± 0.092.
For `CNC(=O)[C@H](Cc1c[nH]c2ccccc12)NC(=O)[C@@H](CC(=O)NO)CC(C)C` [Ilomastat (GM6001, Galardin)], the relative cell viability was 1.05 ± 0.021.
Work on `Cc1ccc(NC(=O)c2ccc(CN3CC[C@H](N(C)C)C3)c(C(F)(F)F)c2)cc1Nc1nccc(-c2cncnc2)n1` [Bafetinib (INNO-406)] yielded a relative cell viability of 1.13 ± 0.047.
`CCCN1CCCC[C@H]1C(=O)Nc1c(C)cccc1C` [Ropivacaine HCl] showed a relative cell viability of 1.02 ± 0.075.
Work on `CC[C@@H](C)Nc1cc(C(=O)N[C@H]2C[C@H]3CC[C@@H](C2)N3c2ccc(C(=O)C3CC3)cn2)c(C)cc1C(N)=O` yielded a relative cell viability of 0.213 ± 0.014.
Molecule `O=C(O)Cn1nnc(-c2cc(N3CCC(Oc4cc(F)ccc4Br)CC3)no2)n1` has a relative cell viability of 1.05 ± 0.024.
Molecule `CC(C)(C)c1cc(/C=C(\C#N)C(N)=S)cc(C(C)(C)C)c1O` [Tyrphostin AG 879] has a relative cell viability of 1.04 ± 0.053.
